Several values for one entry are separate records, joined by “and”; a condition that tells them apart may be missing. Equal values may be shown once. Records with an inconclusive call do not appear. A number with no mark means an inactive call. Activity calls are given as the source filed them. The call rests on the fitted dose curve; in most records, active means well fitted inhibition curve with a large enough effect; inconclusive means small, poorly fitted or top-dose-only effect; inactive means no such curve, though single readings can be large or run the other way.
target: Cruzipain (Trypanosoma cruzi) (UniProt P25779); experiment: Confirmation qHTS Assay for Inhibitors of Cruzain; conditions: purified cruzain, Z-FR-AMC fluorescence, 0.01% Triton; further: nearly all actives have a fitted effect of over 40% in size;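 on activity change, negative = inhibition: plate controls were uninhibited enzyme control for no effect and buffer wells lacking enzyme for full effect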
Procedure, shortened: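 Reaction progress from the 60 s rise in AMC fluorescence (ex 360, em 450 nm) after adding 2 uM Z-FR-AMC. Before this, 1.5 nM cruzain sat 15 min at room temperature with compound in pH 5.5 acetate buffer with 5 mM DTT and 0.01% Triton X-100.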
Potency means the concentration at half of the fitted maximal effect.

Chain of Cruzipain (Trypanosoma cruzi) (P25779 123-467 limits assumed): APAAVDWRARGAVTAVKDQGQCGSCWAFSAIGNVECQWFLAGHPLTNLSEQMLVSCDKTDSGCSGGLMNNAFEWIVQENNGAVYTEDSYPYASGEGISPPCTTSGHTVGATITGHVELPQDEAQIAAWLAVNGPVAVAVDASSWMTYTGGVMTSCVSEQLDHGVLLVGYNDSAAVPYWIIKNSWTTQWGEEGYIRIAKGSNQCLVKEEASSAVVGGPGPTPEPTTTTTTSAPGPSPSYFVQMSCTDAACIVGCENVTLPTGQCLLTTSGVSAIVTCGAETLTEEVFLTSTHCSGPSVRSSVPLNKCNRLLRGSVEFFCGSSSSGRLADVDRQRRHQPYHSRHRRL

**Q.** Cc1cccc(OCCn2c(CCNC(=O)C3CCCCC3)nc3ccccc32)c1 was tested. Which Potency did it give?
**A.** The Potency was 0.891 µM (active).

**Q.** O=C(NCCCc1nc2ccccc2n1CCOc1ccccc1)C1CCCCC1 was tested. Which activity change, negative = inhibition did it give?
**A.** Its activity change, negative = inhibition is -11.7%.

**Q.** For Cc1ccc(COc2ccc3oc(-c4ccccc4)c(C(=O)O)c3c2)cc1, which activity change, negative = inhibition is on record?
**A.** The activity change, negative = inhibition was -34.5%.

**Q.** How did the Potency turn out when O=C(CNC(=O)C1CCCCC1)OC(C(=O)Nc1cc(C(F)(F)F)ccc1Cl)c1ccccc1 (stereo not drawn) was run?
**A.** The Potency was 5.01 µM (active).

**Q.** Which Potency does the source give for Cc1ccc(S(=O)(=O)N[C@@H](Cc2ccccc2)C(=O)CCl)cc1 here?
**A.** Its Potency is 14.1 µM (active) and 28.2 µM (active).

**Q.** With COc1ccc(OC)c(C(=O)COC(=O)CNC(=O)C2CCCCC2)c1 as the compound, how does the Potency read?
**A.** The Potency was 7.08 µM (active).

**Q.** How did the Potency turn out when CC(C)CCNC(=O)Cn1c(SCc2cccc(F)c2)nc2ccncc21 was run?
**A.** The Potency was 14.1 µM (active).

**Q.** How did the activity change, negative = inhibition turn out when CCc1ccc(NC(=O)Cn2c(SCc3ccc(C)cc3)nc3ccncc32)cc1 was run?
**A.** Its activity change, negative = inhibition is -7.51%.

**Q.** Which activity change, negative = inhibition does the source give for Cc1cccc(Cn2cc(/C=C(/C#N)C(=O)Nc3cccc(Cl)c3)c3ccccc32)c1 here?
**A.** The activity change, negative = inhibition was -2.85%.

**Q.** Which activity change, negative = inhibition does the source give for O=C(Cn1c2ccccc2c(=O)c2ccccc21)Nc1cccc(F)c1 here?
**A.** Its activity change, negative = inhibition is -8.37%.

**Q.** How did the activity change, negative = inhibition turn out when Cc1ccc2[nH]c(=O)c(CN(Cc3ccccc3)Cc3nnnn3Cc3ccco3)cc2c1 was run?
**A.** Its activity change, negative = inhibition is -19.4%.

**Q.** How did the Potency turn out when COc1ccc(OC)c(NC(=O)C(OC(=O)CNC(=O)c2ccccc2)c2ccccc2)c1 (stereo not drawn) was run?
**A.** Its Potency is 11.2 µM (active).

**Q.** How did the activity change, negative = inhibition turn out when O=C(CNC(=O)C(c1ccccc1)c1ccccc1)OCC(=O)c1ccc2ccccc2c1 was run?
**A.** Its activity change, negative = inhibition is 28.2%.

**Q.** For N#CN1CCC(NC(=O)c2cccc(C(F)(F)F)c2)CC1, which activity change, negative = inhibition is on record?
**A.** The activity change, negative = inhibition was -5.22%.

**Q.** How did the Potency turn out when O=C(CNC(=O)c1ccc(Cl)cc1)OC(C(=O)Nc1cc(C(F)(F)F)ccc1Cl)c1ccccc1 (stereo not drawn) was run?
**A.** The Potency was 10 µM (active).

**Q.** For O=C(CNC(=O)c1ccccc1)N[C@@H](C(=O)Nc1cc(C(F)(F)F)ccc1Cl)c1ccccc1, which activity change, negative = inhibition is on record?
**A.** The activity change, negative = inhibition was -6.12% and -5.77%.

**Q.** For O=C(Nc1ccc(N2CCCC2)cc1)c1ccc(Br)o1, which activity change, negative = inhibition is on record?
**A.** Its activity change, negative = inhibition is -25%.

**Q.** With COc1ccc(C(=O)NCC(=O)OCC(=O)c2ccc3ccccc3c2)cc1 as the compound, how does the Potency read?
**A.** Its Potency is 15.8 µM (active).

**Q.** With CN1N/C(=C\c2ccccc2)N=C2C(=O)N(C)C(=O)N=C21 as the compound, how does the Potency read?
**A.** Its Potency is 1.12 µM (active).

**Q.** How did the Potency turn out when CCC(C(=O)NC1CCCCC1)n1c(SCc2cccc(F)c2)nc2ccncc21 (stereo not drawn) was run?
**A.** Its Potency is 6.31 µM (active).

**Q.** Which activity change, negative = inhibition does the source give for NC(N)=NCCC[C@H](NC(=O)CNC(=O)c1ccccc1)C(=O)Nc1cc(C(F)(F)F)ccc1Cl here?
**A.** The activity change, negative = inhibition was -8.36%.

**Q.** How did the activity change, negative = inhibition turn out when CC(C)(C)C(=O)O/N=C1/C(=O)N(c2ccccc2)c2ccccc21 was run?
**A.** Its activity change, negative = inhibition is -24.3%.

**Q.** CCc1ccc(C(=O)COC(=O)CNC(=O)COc2ccccc2)cc1 was tested. Which activity change, negative = inhibition did it give?
**A.** The activity change, negative = inhibition was 35.9%.

**Q.** Which Potency does the source give for O=C(O)c1c(Sc2ccccc2)c2cc(Cl)ccc2n1Cc1ccc(Cl)cc1 here?
**A.** The Potency was 8.91 µM (active).

**Q.** How did the activity change, negative = inhibition turn out when N#Cc1nc(Nc2ccc(C(F)(F)F)cc2)nc(NC2CCCC2)n1 was run?
**A.** The activity change, negative = inhibition was 2.22%.

**Q.** How did the Potency turn out when Cc1ccc(C)c(OCCn2c(CCNC(=O)C3CCCCC3)nc3ccccc32)c1 was run?
**A.** Its Potency is 0.0708 µM (active).

**Q.** C=Cn1ccnc1P(=S)(c1ccc2c(c1)c1ccccc1n2CC)c1nccn1C=C was tested. Which activity change, negative = inhibition did it give?
**A.** Its activity change, negative = inhibition is -8.46%.

**Q.** Which Potency does the source give for CC(=O)n1cc(/C=C2/N=C(c3ccccc3)OC2=O)c2ccccc21 here?
**A.** The Potency was 0.794 µM (active).

**Q.** With O=C(c1ccc(OCCN2CCCCC2)cc1)c1c(-c2ccc(O)cc2)sc2cc(O)ccc12 as the compound, how does the activity change, negative = inhibition read?
**A.** The activity change, negative = inhibition was -21.2%.

**Q.** With CCc1ccc2[nH]c(=O)c(CN(Cc3cccs3)Cc3nnnn3Cc3ccccc3)cc2c1 as the compound, how does the activity change, negative = inhibition read?
**A.** The activity change, negative = inhibition was -18.5%.

**Q.** O=c1cc(-c2cccc(Br)c2)nc(-c2ccccc2F)o1 was tested. Which Potency did it give?
**A.** Its Potency is 11.2 µM (active).

**Q.** For CC(C)(C)OC(=O)Cc1nnc(CNC(=O)c2ccccc2)s1, which activity change, negative = inhibition is on record?
**A.** Its activity change, negative = inhibition is -0.719%.

**Q.** With CC(C)(C)OC(=O)NCc1nnc(C(C(=O)OCc2ccccc2)c2ccccc2)s1 (stereo not drawn) as the compound, how does the activity change, negative = inhibition read?
**A.** The activity change, negative = inhibition was -11.8%.

**Q.** Which activity change, negative = inhibition does the source give for O=C(NCCCc1nc2ccccc2n1CCCCOc1ccccc1)C1CCCCC1 here?
**A.** The activity change, negative = inhibition was -23.8%.

**Q.** For CCCCNC(=O)C(CC)n1c(SCc2cccc(F)c2)nc2ccncc21 (stereo not drawn), which activity change, negative = inhibition is on record?
**A.** Its activity change, negative = inhibition is -13.4%.

**Q.** With Cc1ccc2[nH]c(=O)c(CN(Cc3cccs3)Cc3nnnn3Cc3ccco3)cc2c1 as the compound, how does the activity change, negative = inhibition read?
**A.** Its activity change, negative = inhibition is -23%.

**Q.** O=C(OCN1C(=O)c2ccccc2C1=O)/C(=C\c1ccco1)NC(=O)c1ccccc1 was tested. Which Potency did it give?
**A.** The Potency was 1.12 µM (active).

**Q.** With Cc1ccc(C)c(CN2C(=O)c3ccccc3Sc3ccc(C(=O)NCc4ccc5c(c4)OCO5)cc32)c1 as the compound, how does the activity change, negative = inhibition read?
**A.** Its activity change, negative = inhibition is -8.53%.

From PubChem BioAssay AID2158 (National Center for Advancing Translational Sciences (NCATS), 2009)
